According to PubChem BioAssay AID1224921 (Broad Institute, 2016):
The whole screen tested about 1,400 compounds, of which about 350 (25%) were called active. About 2% were inconclusive and are not listed. The rule behind the calls is not given here. Not all results are given here. Measured potencies and affinities stand elsewhere.

Assay: inhibitors of Clostridioides difficile proliferation – 4-point retest, confirmation (AID 1224921);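 note: plate controls were DMSO wells for no effect and levofloxacin 16 µg/mL wells for full effect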
Conditions: Clostridioides difficile clinical isolate growth, OD600, 24 h, active compounds read low; at 30 µM unless noted

Max activity, inactive:
C[C@H](NC(=O)C[C@H]1C=C[C@@H](NC(=O)CN2CCOCC2)[C@H](CO)O1)c1ccccc1 -8.28% [at 8 µM], C/C=C/c1cnc2c(c1)C(=O)N([C@H](C)CO)C[C@@H](C)[C@@H](CN(C)Cc1ccc(F)cc1)O2 -15% [at 0.5 µM], COc1ccccc1S(=O)(=O)N[C@H]1C=C[C@@H](CC(=O)N2CCCCC2)O[C@@H]1CO -9.97% [at 8 µM], CO[C@@H]1CN(C)C(=O)c2ccc(NC(=O)c3ccccc3F)cc2OC[C@H](C)N(CC2CC2)C[C@@H]1C -12.3% [at 8 µM], CCCC#Cc1ccc2c(c1)O[C@H](CN(C)Cc1cccnc1)[C@@H](C)CN([C@@H](C)CO)S2(=O)=O 13.7% [at 8 µM], CCCNC(=O)N1C[C@H](C)[C@H](OC)CN(C)C(=O)c2cc(NC(C)=O)ccc2OC[C@H]1C 4.83% [at 8 µM], CC(=O)N(C)C[C@@H]1Oc2ncc(C#Cc3ccc(F)cc3)cc2C(=O)N([C@@H](C)CO)C[C@@H]1C 32.1%, C/C=C/c1ccc2c(c1)O[C@H](CN(C)C(=O)Cc1ccncc1)[C@@H](C)CN([C@H](C)CO)S2(=O)=O -10.9% [at 8 µM], CCCN1C[C@@H](C)[C@@H](OC)CN(C)C(=O)c2cc(NC(=O)c3cccc(OC)c3)ccc2OC[C@@H]1C -16.1% [at 1.95 µM], COc1ccccc1C#Cc1ccc2c(c1)O[C@H](CN(C)Cc1cccnc1)[C@H](C)CN([C@@H](C)CO)S2(=O)=O 25.3%, Cc1ccccc1-c1ccc2c(c1)O[C@@H](CN(C)Cc1ccncc1)[C@@H](C)CN([C@H](C)CO)S2(=O)=O 49.5%, CO[C@H]1CN(C)C(=O)c2ccc(NC(=O)C3CC3)cc2OC[C@H](C)N(Cc2cncnc2)C[C@H]1C -10.1% [at 1.95 µM], CO[C@@H]1CN(C)C(=O)c2ccc(NC(=O)Nc3ccccc3)cc2OC[C@H](C)NC[C@@H]1C -13.5% [at 8 µM], CO[C@H]1CN(C)C(=O)c2ccc(NC(=O)Nc3ccccc3)cc2OC[C@H](C)NC[C@H]1C -20.9% [at 8 µM], CO[C@@H]1CN(C)C(=O)c2ccc(NC(=O)c3nc4ccccc4s3)cc2OC[C@H](C)N(Cc2ccncc2)C[C@@H]1C 26.2%, CO[C@@H]1CN(C)C(=O)c2ccc(NC(=O)Nc3ccccc3)cc2OC[C@H](C)NC[C@H]1C -11.5% [at 0.5 µM], CO[C@H]1CN(C)C(=O)c2ccc(NC(=O)Nc3ccccc3)cc2OC[C@@H](C)NC[C@H]1C -11.9%, CO[C@@H]1CN(C)C(=O)c2ccc(NC(=O)c3nc4ccccc4s3)cc2OC[C@@H](C)N(Cc2ccncc2)C[C@@H]1C 23.4%, COc1ccccc1S(=O)(=O)N[C@H]1C=C[C@H](CC(=O)N2CCCCC2)O[C@@H]1CO -11.2% [at 1.95 µM], C[C@H](NC(=O)C[C@@H]1C[C@@H]2c3cc(NC(=O)NC4CCCCC4)ccc3O[C@@H]2[C@@H](CO)O1)c1ccccc1 6.02% [at 8 µM], CO[C@H]1CN(C)C(=O)c2cc(NC(=O)c3cc(C)on3)ccc2OC[C@H](C)N(C(C)=O)C[C@H]1C -7.95% [at 1.95 µM], O=C(C[C@@H]1C[C@@H]2c3cc(NC(=O)Nc4ccc(C(F)(F)F)cc4)ccc3O[C@@H]2[C@@H](CO)O1)NCC1CC1 20.8% [at 35 µM], CC(C)[C@@H](C)NC(=O)N(C)C[C@@H]1OCc2ccccc2-c2ccccc2C(=O)N([C@H](C)CO)C[C@H]1C 47.6% [at 35 µM], CO[C@H]1CN(C)C(=O)c2cc(NC(=O)C3CCC3)ccc2OC[C@H](C)N(Cc2ccc(F)cc2)C[C@H]1C 14.5%, COc1ccc(-c2ccc([C@H]3[C@H](C#N)N(C(=O)NC4CCCCC4)[C@H]3CO)cc2)cc1 32.4%, C[C@@H]1CN([C@H](C)CO)C(=O)c2cc(NC(=O)Nc3ccc(F)cc3)ccc2O[C@@H](C)CCCCO[C@H]1CN(C)Cc1ccc2c(c1)OCO2 -9.48%, C[C@@H]1CCCCO[C@H](CN(C)Cc2ccc3c(c2)OCO3)[C@H](C)CN([C@@H](C)CO)C(=O)c2cc(NC(=O)Nc3ccc(F)cc3)ccc2O1 23.7%, C[C@@H]1CN([C@H](C)CO)C(=O)c2cc(NC(=O)Nc3ccc(C(F)(F)F)cc3)ccc2O[C@@H](C)CCCCO[C@@H]1CN(C)Cc1ccc2c(c1)OCO2 29.4% [at 1.95 µM], C[C@H](CO)N1C[C@H](C)[C@H](CN(C)Cc2ccc3c(c2)OCO3)OCCCC[C@H](C)Oc2ccc(NC(=O)Nc3ccc(F)cc3)cc2C1=O -7.04% [at 0.5 µM], C[C@H](CO)N1C[C@H](C)[C@H](CN(C)Cc2ccc3c(c2)OCO3)OCCCC[C@H](C)Oc2ccc(NC(=O)Nc3ccc(C(F)(F)F)cc3)cc2C1=O 31.6% [at 0.5 µM], C[C@@H]1CCCCO[C@H](CN(C)Cc2ccc3c(c2)OCO3)[C@@H](C)CN([C@H](C)CO)C(=O)c2cc(NC(=O)Nc3ccc(C(F)(F)F)cc3)ccc2O1 15.4% [at 1.95 µM], CC(C)CC#Cc1ccc2c(c1)O[C@@H](CN(C)CC1CCOCC1)[C@H](C)CN([C@@H](C)CO)S2(=O)=O 17.9%, CO[C@@H]1CN(C)C(=O)c2ccc(NC(=O)c3nc4ccccc4s3)cc2OC[C@@H](C)N(Cc2cccnc2)C[C@H]1C 33.1%, CC(C)CC#Cc1ccc2c(c1)O[C@H](CN(C)Cc1ccccc1F)[C@H](C)CN([C@H](C)CO)S2(=O)=O 28.2%, COc1ccccc1S(=O)(=O)N(C)C[C@H]1OCc2ccccc2-c2c(n(C)c3ccccc23)C(=O)N([C@@H](C)CO)C[C@H]1C 11.5%, C[C@@H]1CN([C@H](C)CO)S(=O)(=O)c2ccc(-c3ccccc3)cc2O[C@H]1CN(C)Cc1cccnc1 46%, CN1CCN(C(=O)C[C@@H]2C[C@@H]3c4cc(NC(=O)Nc5ccc(C(F)(F)F)cc5)ccc4O[C@@H]3[C@H](CO)O2)CC1 30.1%, Cc1ccccc1-c1ccc2c(c1)O[C@@H](CN(C)Cc1ccncc1)[C@H](C)CN([C@@H](C)CO)S2(=O)=O 33.1%, CCNC(=O)C[C@@H]1CC[C@H](NC(=O)C2CC2)[C@@H](CO)O1 -9.17%, O=C(Nc1ccc2c(c1)OCO2)N[C@H]1CC[C@H](CCNC(=O)C2CC2)O[C@@H]1CO -10.4% [at 1.95 µM], O=C(NCC[C@@H]1CC[C@H](NC(=O)C2CCCCC2)[C@@H](CO)O1)Nc1ccc(Cl)cc1 16.1% [at 8 µM], O=C(NCC[C@H]1CC[C@@H](NC(=O)C2CCCCC2)[C@@H](CO)O1)Nc1ccc(Cl)cc1 15.3% [at 8 µM], C[C@@H]1CN([C@@H](C)CO)S(=O)(=O)c2ccc(C#CC3CC3)cc2O[C@H]1CN(C)Cc1ccncc1 53.6%, C[C@@H]1CN([C@@H](C)CO)S(=O)(=O)c2ccc(C3=CCCC3)cc2O[C@H]1CN(C)Cc1ccncc1 8.26%, CCCN1[C@@H]2c3ccc(/C=C/c4ccccc4)c(=O)n3C[C@H]1[C@H](CO)[C@H]2C(=O)NCC1CC1 3.29%, O=C(Nc1ccc2c(c1)[C@@H]1C[C@H](CC(=O)N3CCc4ccccc4C3)O[C@H](CO)[C@@H]1O2)NC1CCCC1 -11.8%, CC(C)[C@H](C)NC(=O)N(C)C[C@@H]1OCc2ccccc2-c2ccccc2C(=O)N([C@H](C)CO)C[C@H]1C -14.1% [at 8 µM], CCC(=O)Nc1ccc2c(c1)C(=O)N(C)C[C@H](OC)[C@@H](C)CN(C(=O)CN1CCOCC1)[C@H](C)CO2 -15.4% [at 1.95 µM], CCCNC(=O)Nc1ccc2c(c1)C(=O)N(C)C[C@@H](OC)[C@H](C)CN(CCC(F)(F)F)[C@@H](C)CO2 17.1%, CO[C@@H]1CN(C)C(=O)c2cc(NC(=O)c3cccc(F)c3)ccc2OC[C@H](C)N(C(C)=O)C[C@H]1C -16.4% [at 0.5 µM], CCCN1C[C@H](C)[C@@H](OC)CN(C)C(=O)c2cc(NC(=O)Nc3ccccc3F)ccc2OC[C@H]1C -17.1% [at 8 µM], Cc1noc(C)c1NC(=O)N[C@H]1CC[C@@H](CC(=O)Nc2ccc(-c3ccccc3)cc2)O[C@@H]1CO 28.3% [at 35 µM], O=C(O)C[C@H]1C[C@@H]2c3cc(NC(=O)c4ccc5c(c4)OCO5)ccc3O[C@@H]2[C@H](CO)O1 -10.2% [at 0.5 µM], CCNC(=O)C[C@H]1CC[C@@H](NC(=O)C2CC2)[C@H](CO)O1 -5.49% [at 1.95 µM], CCNC(=O)C[C@H]1CC[C@H](NC(=O)C2CC2)[C@@H](CO)O1 -15.8% [at 8 µM], CO[C@@H]1CN(C)C(=O)c2ccc(NC(=O)Nc3cccc(Cl)c3)cc2OC[C@@H](C)N(C(=O)Nc2c(C)noc2C)C[C@H]1C -7.11% [at 0.5 µM], C[C@@H]1CN([C@@H](C)CO)S(=O)(=O)c2ccc(C3=CCCCC3)cc2O[C@@H]1CN(C)Cc1ccncc1 54.5%
